# Screening data as filed in PubChem BioAssay.
# Shown are actives, neighbours in structure and some others; about 3% of the full set was active somewhere.
# S16 F2sN tox: S16 Schwann cell cytotoxicity. S16 Pmp22-F2sN Schwann cells viability, CellTiter-Glo, 24 h. Potency, µM (series often up to 57.5 µM), without a hit: at the top dose activity change, negative = cytotoxicity, most hits filed as cytotoxic. 43,000 tested, 0.48% active. AID 1508642; also: potency is read from the fitted curve at half-maximal effect; % is scaled to controls: 0 for no effect and ±100 for the full control effect; nearly all actives have a fitted effect of over 65% in size
#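 Rat S16 Schwann reporter line, 24 h treatment with library compounds delivered at 23 nL per well. Cell viability by CellTiter-Glo luminescence.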
# mTORC1 inh: inhibitors of mTORC1 signaling in Tsc2-/- p53-/- MEF cells; Potency, µM (titrated, usually from 38.3 µM), inactives show at the top dose activity change, negative = inhibition, usual class: inhibitors; Tsc2-/- p53-/- MEF, phospho-rpS6 immunofluorescence/PI, 24 h; 44,000 tested, 0.78% active;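 also: potency is read from the fitted curve at half-maximal effect; plate controls were DMSO for no effect and rapamycin for full effect; nearly all actives have a fitted effect of over 50% in size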
#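 Cell-based qHTS: Tsc2-/- p53-/- MEF, 24 h cpd, 37 °C; fix/perm, anti-phospho-S6 Alexa-488 + PI; Acumen 488 nm scan; pS6/PI ratio, % positive cells; rapamycin 7.5 nM = inhibition ref; PI count = viability.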
# p53null 32C tox: selectivity test: cytotoxicity in p53 null cells, permissive temperature; Potency, µM (doses to about 46.1 µM), without a hit: top-dose activity change, negative = cytotoxicity, actives largely listed as cytotoxic; 55,000 tested, 0.62% active; H1299-neo p53 null cells, ATP luminescence, 24 h, 32C;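 also: potency is read from the fitted curve at half-maximal effect; 0% = DMSO only and -100% = full killing by 100 µM tamoxifen; nearly all actives have a fitted effect of over 55% in size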
#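 We seeded p53-null H1299-neo cells, incubated them overnight at 37C, and added compounds across a range up to 46 uM. After 24 hours at 32C, ATP reagent was applied for 20 min at room temperature and luminescence recorded.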
# SKOV3 invasion: ovarian cancer metastasis inhibition, 3D TME model; Potency, µM (doses to about 45.8 µM), for inactives: at the highest dose activity change, negative = inhibition, hits mostly inhibitors; SKOV3ip1-GFP adhesion/invasion on 3D omental model, fluorescence; 46,000 tested, 0.1% active; AID 1963576;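 also: potency is read from the fitted curve at half-maximal effect; plate controls were DMSO wells for no effect and tomatine positive control wells for full effect; nearly all actives have a fitted effect of over 65% in size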
#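 Adhesion/invasion was scored as fixed GFP-labeled SKOV3ip1 cell counts (488/509 nm), normalized to DMSO and tomatine controls. Cancer cells in serum-free medium, with four compound doses (0.36-46 umol/L), sat 2 hr at RT then 16 hr at 37 C on a 48 hr fibroblast/mesothelial/ECM culture.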
# PMP22 txn: modulates PMP22 transcription in S16 Schwann cells | S16 Pmp22-F2sN Schwann cells, FLuc/NLuc coincidence luminescence, 24 h | Potency, µM (doses to about 57.5 µM), inactives show at the top dose activity change, negative = inhibition, actives largely listed as inhibitors | 43,000 tested, 2% active; active = clear falling dose curves in both reporters; inconclusive = both reporters move, but less clearly or upward; inactive = either reporter flat; the % is the NLuc reporter signal; also: potency is read from the fitted curve at half-maximal effect; % is scaled to controls: 0 for no effect and ±100 for the full control effect
#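 Reporter cells (S16 Pmp22-F2sN, 500–1,000 per well) exposed to compounds for 24 h, 37C, 5% CO2; lysis with FLuc read after 10 min, then Stop&Glo and NLuc read after 10 min.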
# p53null 39C kill: kills p53 null cells at the nonpermissive temperature. H1299 p53-null (neo) cells, 39C, ATPlite viability, 24 h. Potency, µM (highest dose often 46.1 µM), for inactives: top-dose activity, negative = cell killing, actives largely listed as cytotoxic. 55,000 tested, 0.97% active. AID 904;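 also: potency is read from the fitted curve at half-maximal effect; 0% = DMSO only and -100% = full killing by 100 µM tamoxifen; nearly all actives have a fitted effect of over 50% in size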
#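 ATP-luminescence viability readout (ATPlite, 20 min RT) after 24 hr compound treatment at 39C of H1299-neo or H1299-p53A138V cells; titration up to 46 uM; normalized to DMSO and 100 uM tamoxifen; Hill-fit AC50.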
# NLuc sat counter: inhibits NanoLuc at saturating substrate, PMP22 counter-screen; Potency, µM (series often up to 57.5 µM), for the others: top-dose activity change, negative = inhibition, actives largely listed as inhibitors; shares compounds with PMP22 txn; 690 tested, 4% active; Secreted NLuc enzyme (filtered S16 cell medium), Nano-Glo luminescence; AID 1508638; also: potency is read from the fitted curve at half-maximal effect; % is scaled to controls: 0 for no effect and ±100 for the full control effect
# NLuc Km counter: inhibits NanoLuc under Km conditions, PMP22 counter-screen; shares compounds with PMP22 txn; secreted NLuc enzyme, coelenterazine luminescence, Km conditions; Potency, µM (series often up to 57.5 µM), inactives show at the highest dose activity change, negative = inhibition, most hits filed as inhibitors; 690 tested, 5% active; AID 1508639; also: potency is read from the fitted curve at half-maximal effect; % is scaled to controls: 0 for no effect and ±100 for the full control effect
# FLuc ctr PMP22: firefly luciferase enzyme inhibition artifact for PMP22 screen | shares compounds with PMP22 txn | purified P. pyralis FLuc, luminescence, 10 min | Potency, µM (highest dose often 57.5 µM), for the others: at the top dose activity, negative = inhibition, most hits filed as inhibitors | 690 tested, under 10 active | AID 1508640; also: % of control where 0% means no effect
# Target sequence (P08659 whole entry, looked up): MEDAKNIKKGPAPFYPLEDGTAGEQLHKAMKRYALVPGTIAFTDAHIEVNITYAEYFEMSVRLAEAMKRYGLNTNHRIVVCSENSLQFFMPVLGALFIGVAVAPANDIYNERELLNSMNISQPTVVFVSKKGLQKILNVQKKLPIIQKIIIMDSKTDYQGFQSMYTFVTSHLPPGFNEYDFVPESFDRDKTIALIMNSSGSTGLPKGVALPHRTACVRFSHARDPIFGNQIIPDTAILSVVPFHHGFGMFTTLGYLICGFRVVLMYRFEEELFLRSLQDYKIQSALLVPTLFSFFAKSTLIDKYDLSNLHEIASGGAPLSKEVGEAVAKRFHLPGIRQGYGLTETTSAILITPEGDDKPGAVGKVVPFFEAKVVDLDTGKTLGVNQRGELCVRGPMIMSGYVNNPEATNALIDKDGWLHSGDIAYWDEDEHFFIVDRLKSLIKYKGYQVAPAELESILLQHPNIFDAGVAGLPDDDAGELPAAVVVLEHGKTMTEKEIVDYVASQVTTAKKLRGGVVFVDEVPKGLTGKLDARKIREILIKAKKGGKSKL
# S16 F2sN tox cnf: confirmation of cytotoxicity in S16 Pmp22-F2sN Schwann cells (luciferase reporters placed in the Pmp22 gene); shares compounds with PMP22 txn; S16 Schwann cells viability, CellTiter-Glo ATP luminescence, 24 h; Potency, µM (doses to about 57.5 µM), inactives show at the highest dose activity change, negative = viability loss, most hits filed as cytotoxic; 690 tested, 7% active; AID 1508641; also: potency is read from the fitted curve at half-maximal effect; % is scaled to controls: 0 for no effect and ±100 for the full control effect
# PMP22 txn cnf: PMP22 transcription modulation, confirmatory. shares compounds with PMP22 txn. S16 Schwann cells Pmp22-F2sN, dual luciferase, 24 h. Potency, µM (top dose mostly 57.5 µM), without a hit: at the highest dose activity change, negative = inhibition, usual class: inhibitors. 690 tested, 22% active; active = clear falling dose curves in both reporters; inconclusive = both reporters move, but less clearly or upward; inactive = either reporter flat; the % is the FLuc reporter signal; also: potency is read from the fitted curve at half-maximal effect
# Active calls of the source: *; i = inactive; u = inconclusive; x = no result given. Unless noted, calls follow the shape of the dose curve; as a rule, active = well fitted curve in the direction sought with a large enough effect; inconclusive = small, poorly fitted or top-dose-only effect, or another doubt; inactive = no such curve, though single readings can be large; an effect the other way counts as inactive or inconclusive.
SMILES,S16 F2sN tox,mTORC1 inh,p53null 32C tox,SKOV3 invasion,PMP22 txn,p53null 39C kill,NLuc sat counter,NLuc Km counter,FLuc ctr PMP22,S16 F2sN tox cnf,PMP22 txn cnf
CCCCC(C)(C)[C@H](O)C=C[C@H]1[C@H](O)CC(=O)[C@H]1CC=CCCCC(=O)O,x,x,x,-15.4%,x,x,x,x,x,x,x
CCn1cc(C(=O)NCCc2ccc(OC)c(OC)c2)c(=O)c2cc(S(=O)(=O)N3CCCCCC3)ccc21,u,0.6%,16.3%,5.5%,u,-9.7%,u,u,-9.9%,-3.1%,-54.3%
Cc1c2cnn(CC(=O)NCc3ccccc3)c(=O)c2c(C)n1Cc1cccc(Cl)c1,-12.6%,u,7.6%,0.3%,12.9µM*,u,-12.1%,-1.0%,-4.5%,-10.2%,u
CCOC(=O)N1CCN(Cc2nc3cc(NC(=O)c4ccc(F)cc4)ccc3n2C(C)C)CC1,u,u,-3.9%,-7.1%,u,-3.4%,x,x,x,x,x
CNC(=O)[C@H](Cc1ccccc1)NC(=O)[C@H](CC(C)C)[C@H](CSc1cccs1)C(=O)NO,x,x,x,-10.5%,x,x,x,x,x,x,x
Cc1ccc(S(=O)(=O)c2nc(-c3ccc(F)cc3)oc2N2CCN(c3ccccc3)CC2)cc1,4.3%,-8.2%,2.1%,-2.1%,0.3%,4.8%,x,x,x,x,x
O=C(CCS(=O)(=O)c1cc(Br)cc2c1N(C(=O)C1CC1)CC2)N1CCN(c2cccc(C(F)(F)F)c2)CC1,u,-4.4%,12.6%,-26.9%,13.4µM*,8.9%,-3.2%,11.1%,4.9%,4.7%,-42.6%
Cc1ccc(-c2cc(C(=O)NCCc3ccccc3)c3ccccc3n2)cc1C,-29.6%,11.1%,-17.9%,9.8%,-75.5%,10.2%,x,x,x,x,x
Cc1ccccc1NC(=O)c1ccc(F)c(S(=O)(=O)N(C)C2CCCCC2)c1,-14.3%,0.0%,5.1%,-5.4%,5.01µM*,-2.1%,-17.1%,u,3.5%,-5.1%,-27.3%
COc1cc2c(=O)c(C(=O)c3ccc(C)c(C)c3)cn(Cc3ccccc3F)c2cc1OC,-26.3%,-17.4%,-23.3%,-2.5%,16.8µM*,13.8%,0.385µM*,0.485µM*,-16.0%,-2.6%,u
Cc1ccc(-n2ncc3c(N4CCN(c5ccc(F)cc5)CC4)ncnc32)cc1,-0.2%,9.4%,-5.9%,-7.9%,5.2%,-5.4%,x,x,x,x,x
O=C(NCCc1csc(-c2ccc(F)cc2)n1)c1c(F)cccc1Cl,5.4%,-8.2%,3.3%,-4.3%,u,0.8%,u,u,u,-8.9%,28.6%
Nc1ccccc1NC(=O)c1ccc(CNc2nccc(-c3cccnc3)n2)cc1,x,x,x,30.1%,x,x,x,x,x,x,x
CC(N[C@H]1CCCC[C@H]1NC(=O)c1ccc(Cl)cc1)c1cccc2ccccc12 (some centres undefined),x,x,x,-11.8%,x,x,x,x,x,x,x
CCOC(=O)N1CCN(Cc2nc3cc([N+](=O)[O-])ccc3n2C(C)C)CC1,-16.6%,-16.8%,-5.1%,-11.4%,u,-8.9%,-5.5%,0.2%,3.4%,u,-4.9%
Cn1c(=O)oc2cc(S(=O)(=O)N3CCC(C(=O)N4CCN(c5cccc(Cl)c5)CC4)CC3)ccc21,u,-16.5%,34.1%,i,u,13.0%,x,x,x,x,x
COc1c(Cl)cc(C(=O)Nc2cccc(-c3nc4ccccc4[nH]3)c2)cc1Cl,5.5%,4.6%,u,u,u,u,x,x,x,x,x
Cc1nc2cccnc2n1C1CCN(S(=O)(=O)c2ccc(C(C)C)cc2)CC1,u,-23.3%,29.3%,-2.0%,17µM*,23.6%,-14.0%,2.6%,4.1%,-11.2%,-33.3%
CCCC(=O)N(c1ccc2oc(C)c(C(C)=O)c2c1)S(=O)(=O)c1ccc(CC)cc1,u,-13.1%,38.9%,i,8.43µM*,-0.6%,-17.4%,4.8%,-8.2%,-24.6%,u
O=C(Nc1ccc(Br)cc1F)N1CC=C(c2c[nH]c3ccccc23)CC1,-10.1%,-0.1%,14.8%,i,u,24.8%,-12.6%,u,-11.8%,10.0%,-17.4%
C#C[C@]1(O)CC[C@@H]2[C@@H]3CCc4cc(O)ccc4[C@H]3CC[C@@]21C,x,x,x,-8.4%,x,x,x,x,x,x,x
N[C@@H](CC(=O)N1CCn2c(nnc2C(F)(F)F)C1)Cc1cc(F)c(F)cc1F,x,x,x,-2.0%,x,x,x,x,x,x,x
CCOc1ccc(OCC)c(NC(=O)c2nnn(CC(=O)Nc3cc(Cl)ccc3OC)c2N)c1,14.3%,-17.1%,-16.5%,u,11.3µM*,-6.8%,-3.6%,6.6%,6.6%,u,13.7µM*
Cc1cnn(C)c1C(=O)Nc1cc(Nc2ccc3c(C=Cc4ccccn4)n[nH]c3c2)ccc1F,x,x,x,12.9%,x,x,x,x,x,x,x
CCc1ccc(-c2cc(C)no2)cc1S(=O)(=O)NCc1ccc(OC)cc1,1.6%,u,-19.3%,-29.0%,6.05µM*,u,u,u,-18.4%,-11.3%,u
COc1ccc(NC(=O)CSc2nc3ccccc3nc2N2CCOCC2)c(OC)c1,-3.0%,12.3%,10.0%,-0.6%,-7.3%,u,x,x,x,x,x
Clc1cccc(N2CCN(c3ncnc4c3nc3n4CCCC3)CC2)c1,u,-20.8%,-11.2%,i,u,-38.2%,x,x,x,x,x
Cc1ccc(F)cc1NC(=O)CSc1nc(-c2cccs2)cc(C(F)(F)F)n1,0.0%,u,-3.1%,-0.7%,14.1µM*,u,-20.1%,-17.0%,2.1%,-7.5%,-14.2%
CC1=Nc2cc(C(=O)NC3CCCCC3)ccc2Sc2ccc(Cl)cc21,-5.9%,u,39.9%,-5.3%,6.05µM*,19.2%,-4.2%,0.4%,2.4%,-4.9%,8.68µM*
